An excerpt weighted towards active compounds, which were near 2.8% of everything screened.
EBV LMP1 NFkB = reduces LMP1-driven NF-kappaB luciferase signal. LMP1-induced NF-kappaB luciferase reporter cells, luminescence. actives 0.69% (n = 350,000). inhibition, % at 12.5 µM; in the data active = inhibition above about 41%; inconclusive = no clear call, values can overlap the other calls;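 note: 0% = neutral control wells and 100% = reference inhibitor control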
PAX8 reporter = PAX8 transcriptional activity inhibition; RMG-I TPO-luciferase reporter, SteadyGlo, 24 h; inhibition, % at 12.6 µM; actives 1.2% (n = 360,000); AID 652154;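 active = mean replicate inhibition at least 60% with every replicate also reaching 60%; inconclusive = only one of the two criteria is met; inactive = mean below 60% and not all replicates reaching 60%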;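 note: luciferase light reporting Pax8 driven TPO promoter activity; plate controls were median of neutral control wells for no effect and mitoxantrone controls for full effect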
Shn3 inh set2 = inhibitors of Schnurri-3 3'UTR reporter in osteoblasts. Clone20 osteoblast Shn3 3'UTR firefly luciferase, 24 h. inhibition, % at 12.5 µM. actives 0.52% (n = 360,000). AID 588674;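 active = mean inhibition of at least 75% with every replicate also reaching 75%; inconclusive = mean inhibition at least 75% but some replicate below; inactive = mean inhibition below 75%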;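 note: 0% = median of neutral control wells and 100% = pilot-screen positive control compound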
Glyco luc inh = N-linked glycosylation inhibition; reporter increase, % at 12.5 µM; D54 ERlucT glycosylation luciferase reporter, 24 h; percent of 100 nM tunicamycin response; actives 0.23% (n = 360,000); AID 588692;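 active = mean luciferase reporter signal, scaled so untreated is 0 and the glycosylation-blocking control 100, at or above a set limit in every replicate; inconclusive = mean reaches the limit but not every replicate does; inactive = mean below the limit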;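 note: luciferase carries N-glycosylation sites so blocking glycosylation raises the light; 0% = median of neutral control wells and 100% = median of 100 nM tunicamycin wells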
HIV Env fusion = inhibitors of HIV Env-mediated cell fusion; actives 1.1% (n = 360,000); HeLa-JRFL Env/CEM21 cell fusion, luciferase; inhibition, % at 12.3 µM; AID 651610;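 active = mean replicate inhibition score of at least 50 and every replicate individually at or above 50; inconclusive = only one of the two criteria met; inactive = mean below 50 and not all replicates reaching 50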;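 note: 0% = plate neutral controls and 100% = maraviroc near 300 nM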
NSD2 inh = NSD2 (human) methyltransferase inhibition; AID 743445; inhibition, % at 12.5 µM; actives 0.54% (n = 310,000); NSD2 peptide methylation, AlphaScreen, 120 min; in the data active = inhibition above about 50%
Target sequence (O96028 whole entry, looked up): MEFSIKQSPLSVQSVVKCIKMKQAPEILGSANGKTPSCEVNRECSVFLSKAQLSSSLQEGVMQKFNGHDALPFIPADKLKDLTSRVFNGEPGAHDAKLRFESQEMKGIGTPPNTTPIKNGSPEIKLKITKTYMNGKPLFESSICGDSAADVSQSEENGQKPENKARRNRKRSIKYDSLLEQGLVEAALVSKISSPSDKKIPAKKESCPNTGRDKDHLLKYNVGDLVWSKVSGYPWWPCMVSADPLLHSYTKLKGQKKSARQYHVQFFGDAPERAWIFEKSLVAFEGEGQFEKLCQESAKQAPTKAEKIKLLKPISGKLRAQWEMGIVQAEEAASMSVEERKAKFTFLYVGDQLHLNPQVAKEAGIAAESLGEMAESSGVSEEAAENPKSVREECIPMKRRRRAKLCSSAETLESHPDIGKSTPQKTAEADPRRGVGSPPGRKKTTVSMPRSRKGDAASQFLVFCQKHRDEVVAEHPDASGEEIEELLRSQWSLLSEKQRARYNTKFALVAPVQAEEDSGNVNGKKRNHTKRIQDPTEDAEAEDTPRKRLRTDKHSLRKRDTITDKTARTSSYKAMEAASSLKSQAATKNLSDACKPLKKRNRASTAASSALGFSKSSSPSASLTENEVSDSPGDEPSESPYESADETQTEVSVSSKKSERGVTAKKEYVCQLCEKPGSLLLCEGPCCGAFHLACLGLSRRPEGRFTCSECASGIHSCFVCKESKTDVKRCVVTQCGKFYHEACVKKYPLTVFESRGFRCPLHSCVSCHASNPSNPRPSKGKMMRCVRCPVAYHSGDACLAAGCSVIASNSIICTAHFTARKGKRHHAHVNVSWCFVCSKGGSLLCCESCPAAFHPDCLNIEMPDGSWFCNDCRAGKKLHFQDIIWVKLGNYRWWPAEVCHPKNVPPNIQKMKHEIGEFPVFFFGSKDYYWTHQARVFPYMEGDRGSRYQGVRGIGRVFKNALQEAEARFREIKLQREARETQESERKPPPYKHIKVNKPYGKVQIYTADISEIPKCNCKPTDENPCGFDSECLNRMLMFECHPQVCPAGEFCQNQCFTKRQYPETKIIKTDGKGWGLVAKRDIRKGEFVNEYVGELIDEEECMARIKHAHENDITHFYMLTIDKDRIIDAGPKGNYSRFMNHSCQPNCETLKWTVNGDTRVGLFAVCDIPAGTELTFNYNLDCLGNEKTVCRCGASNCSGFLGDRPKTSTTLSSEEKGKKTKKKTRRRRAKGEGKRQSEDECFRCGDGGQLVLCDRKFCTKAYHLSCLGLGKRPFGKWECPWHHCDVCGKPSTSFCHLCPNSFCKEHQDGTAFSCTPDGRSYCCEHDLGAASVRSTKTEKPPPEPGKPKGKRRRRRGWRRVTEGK
* = called active by the depositor; ? = inconclusive; . = no result shown; ! = a repeat was not active; [ ] = dose if it differs, or a comment.

SMILES | EBV LMP1 NFkB | PAX8 reporter | Shn3 inh set2 | Glyco luc inh | HIV Env fusion | NSD2 inh
Cc1noc(C)c1NC(=O)Nc1cccc2c1O[C@@H](CN(C)S(C)(=O)=O)[C@H](C)CN([C@@H](C)CO)C2=O | . | . | . | . | 0[16.7 µM] | .
CCCN1Cc2cccc(C(=O)N3CCN(c4cc(Cl)ccc4C)CC3)c2C1=O | 3 | . | 13 | -3 | . | .
Cc1cc(NC(=O)CSc2nc3ccccc3c(=O)n2Cc2ccc(F)cc2)no1 | 4 | . | 47 | 1 | 0 | 0
CC(C)[C@@H](C)NC(=O)N(C)C[C@@H]1OCc2ccccc2-c2ccccc2C(=O)N([C@@H](C)CO)C[C@@H]1C | . | -26 | . | . | 8[16.7 µM] | .
COc1cccc(S(=O)(=O)N[C@H]2CC[C@H](CC(=O)NCc3ccc(Cl)cc3)O[C@H]2CO)c1 | . | 7 | . | . | 11[16.7 µM] | .
C[C@@H]1CN([C@H](C)CO)S(=O)(=O)c2ccc(-c3ccc(C(=O)N(C)C)cc3)cc2O[C@H]1CN(C)C(=O)C1CC1 | . | . | . | . | -7[16.7 µM] | .
CC(=O)N(C)C[C@@H]1Oc2ncc(-c3cccnc3)cc2C(=O)N([C@H](C)CO)C[C@H]1C | . | . | . | . | 15[16.7 µM] | .
CCCOc1ccc(C(=O)C(CN2CCCC2)c2ccccc2)cc1 (stereo not drawn) | -36 | 52 | 95* | -3 | . | 10
Cc1ccc(S(=O)(=O)Nc2ccc3c(c2)C(=O)N([C@H](C)CO)C[C@@H](C)[C@H](CN(C)S(=O)(=O)c2ccc(C)cc2)OCCCC[C@H](C)O3)cc1 | . | 84* | . | . | -16[16.7 µM] | .
C[C@@H]1CCCCO[C@H](CN(C)Cc2ccc(C(F)(F)F)cc2)[C@@H](C)CN([C@@H](C)CO)C(=O)c2cc(NC(=O)Nc3ccccc3)ccc2O1 | . | 59 | . | . | -6[16.7 µM] | .
C[C@H](CO)N1C[C@H](C)[C@@H](CN(C)C(=O)Nc2cccc3ccccc23)Oc2ccc(NC(=O)Nc3ccc4c(c3)OCO4)cc2CC1=O | . | 74* | . | . | 2[16.7 µM] | .
O=C(CSCC(=O)Nc1cccc2ccccc12)Nc1cccc2ccccc12 | 4 | 24 | -18 | -1 | 71* | -6
CC[n+]1c(/C=C/c2ccc(N(C)C)cc2)ccc2ccccc21 | 52* | 90* | ? | 5 | 14 | 40
COc1ccc(C(=O)Nc2ccc3c(c2)OC[C@H](C)NC[C@@H](C)[C@H](OC)CN(C)C3=O)cc1 | . | . | . | . | 19[16.7 µM] | .
CN(C)C(=O)c1cccc(-c2ccc3c(c2)[C@H]2[C@H](CCN2C(=O)C2CCOCC2)[C@@H](CO)N3)c1 | . | 7 | . | . | . | .
COc1ccc(NC(=O)/C(Cl)=C(/Cl)S(=O)Cc2ccc(Cl)cc2)cn1 (stereo not drawn) | 78* | 88* | 96* | -22 | 4 | .
CC1(C)CC(=O)c2sc(NC(=O)CCS(=O)(=O)c3ccccc3)nc2C1 | 26 | 109* | 20 | -16 | 8 | .
CCCCCCc1cc2cc(-c3nnc(-c4ccccc4OC)o3)c(=O)oc2cc1O | 14 | 12 | 7 | -4 | 88* | .
CCC(=O)Oc1ccc2c(C)cc(=O)oc2c1C(=O)c1ccccc1 | 4 | 88* | 5 | -2 | . | 4
COc1ccc([Si](C)(C)[C@@H]2[C@@H](CCO)O[C@]3(C(=O)N(Cc4ccc(N5CCOC5=O)cc4)c4ccccc43)[C@H]2C)cc1 | . | 97* | . | . | 57*[16.7 µM] | .
CC(C)Oc1ccccc1C1CC(=O)Nc2cc3c(cc21)OCO3 (stereo not drawn) | 6 | 68* | 69 | 23 | -4 | 8
Cn1cc(S(=O)(=O)N2CCc3ccccc32)cc1C(=O)NC(C)(C)C | 13 | 31 | 89* | -7 | . | .
C[C@@H]1CN([C@H](C)CO)C(=O)Cc2cc(NC(=O)Nc3ccc(F)cc3)ccc2O[C@H]1CN(C)C(=O)Nc1ccc(C(F)(F)F)cc1 | . | 80* | . | . | -6[16.7 µM] | .
O=C(c1ccccc1Br)N1CCN(Cc2ccc3c(c2)OCO3)CC1 | 43* | -15 | 8 | -5 | 27 | 25
COc1ccc(N2C(=O)c3ccccc3NC(=O)C2C(=O)NCc2ccco2)cc1 (stereo not drawn) | . | 20 | . | . | -14 | 0
N#C[C@H]1[C@@H](c2ccc(-c3ccccc3)cc2)[C@@H](CO)N1S(=O)(=O)Cc1ccccc1 | . | 9 | . | . | 62*[16.7 µM] | .
Cc1ccc(S(=O)(=O)Nc2ccc3c(c2)C(=O)N([C@H](C)CO)C[C@@H](C)[C@@H](CN(C)S(=O)(=O)c2ccc(C)cc2)OCCCC[C@H](C)O3)cc1 | . | -27 | . | . | -12[16.7 µM] | .
CN(C)C(=O)C[C@H]1C[C@@H]2c3cc(NS(=O)(=O)c4ccc(F)cc4)ccc3O[C@@H]2[C@H](CO)O1 | . | -7 | . | . | 13[16.7 µM] | .

From PubChem BioAssay
